Only a selection was taken, and hits are over-represented in it overall.
RMI FANCM FP: blocks RMI1/RMI2 complex binding to FANCM MM2 peptide | Fluorescence polarization, RMI core complex with F-MM2 peptide; stronger effect = lower value | FP signal (polarization) at 33 µM | 0.58% of 70,000 active; in the data active = FP signal below about 40
Of the large screens only hits and unclear results are named; the others gave an inactive call.

O=C1c2ccccc2C(=O)c2c1ccc(O)c2O	none
COc1nn(C)cc1C(=O)NCCCn1ccnc1	none
Cn1c(=O)cc2c3c(c(Br)ccc31)C(=O)c1ccccc1-2	none
O=C(CSc1nc2ccccc2o1)N1CCOCC1	none
Nc1ccc(Oc2cccnc2)nc1	RMI FANCM FP -6
O=c1[nH]c2c(s1)C(c1ccc(Cl)cc1)C1C3CCC(C3)C1S2 (configuration not stated)	RMI FANCM FP 16
Fc1ccc(-c2csc(N/N=C\c3ccccc3)n2)cc1	none
CN1CCN(c2ccccc2/C=N/Nc2cc(Cl)ccc2Cl)CC1	none
O=C1c2cccc3cc([N+](=O)[O-])cc(c23)C(=O)N1CCCN1CCOCC1	RMI FANCM FP 17
Cc1nc2ccc(NC(=O)C(C)Oc3ccc4c(c3)OCO4)cc2c(=O)n1-c1ccccc1 (configuration not stated)	none
O=C(Cn1cnc2ccccc21)N1CCOCC1	none
Cc1ccccc1-c1noc(CN2N=NC3C(=O)N(c4ccc(C(C)C)cc4)C(=O)C32)n1 (configuration not stated)	none
Cc1ccc(-n2c(C)nc3ccc(NC(=O)Nc4ccc(F)c(Cl)c4)cc3c2=O)cc1	none
Cc1[nH]c2ccccc2c1C(=O)CSc1nnc(-c2ccccc2)o1	none
CCOc1cc(C(=O)Nc2nc3ccc(C(=O)OC)cc3s2)cc(OCC)c1OCC	none
COc1ccc(C2c3sc(=O)[nH]c3SC3C4CC(C5C(=O)N(c6ccccc6)C(=O)C45)C23)cc1 (configuration not stated)	none
Cn1c(=O)cc2c3c(c(NS(=O)(=O)c4ccccc4)ccc31)C(=O)c1ccccc1-2	RMI FANCM FP 9
C/C(=C/C(=O)O)C(=O)Nc1cccc(Cl)c1C	none
Cc1ccc(C)c(NC(=O)CSc2ncc(-c3cccc(Br)c3)o2)c1	none
C=CCc1cccc(/C=N\Nc2nc(-c3ccc4ccccc4c3)cs2)c1O	RMI FANCM FP 14
O=C(CC1CSc2nc3c(c(=O)n21)CCC3)N1CCN(C(=O)c2ccco2)CC1 (configuration not stated)	none
CC(=O)Oc1ccccc1C(=O)O	none
CC(C)Oc1ccc(C(=O)Nc2cccc(N3CCCCC3=O)c2)cc1	none
O[C@@H]1C2C3CC4C5C3C1C5[C@@H](O)C42 (some centres not stated)	none
COc1cn(CC(=O)Nc2ccc(Br)cc2)c(CN2CCC(C)CC2)cc1=O	none
O=C(c1ccc(S(=O)(=O)N2CCOCC2)cc1)N1CCN(CCN2C(=O)c3cccc4cccc(c34)C2=O)CC1	none
Cc1nc2ccc(NC(=O)Nc3ccc4c(c3)OCO4)cc2c(=O)n1-c1ccc(Cl)cc1	RMI FANCM FP 28
COc1cn(CC(=O)Nc2cccc3ccccc23)c(CN2CCN(c3ccc(F)cc3)CC2)cc1=O	RMI FANCM FP 35
CCN1C(=O)/C(=C/c2c(C)c(C#N)c(=O)n(C)c2N2CCN(c3ccc(F)cc3)CC2)SC1=S	RMI FANCM FP 15
O=C1Cc2cc(NS(=O)(=O)Cc3ccccc3F)ccc2N1	none
CN(C1CCCCC1)S(=O)(=O)c1ccc(C(=O)Nc2cccc3c2C(=O)NC3=O)cc1	none
CC(=C\c1ccccc1)/C=C1/SC(=Nc2ccc(F)cc2)NC1=O	none
COc1cccc(/C=C2/CCn3c2nc(=O)c2ccccc23)c1OC	none
O=C(Cc1cccs1)NCc1ccc2[nH]c3c(c2c1)CCCC3	RMI FANCM FP -1
Cc1nc(-n2nc(-c3ccco3)cc2NC(=O)c2ccc(Cl)cc2)[nH]c(=O)c1C	none
CNC(=O)Cc1ccc(-n2c(=O)c3ccccc3n(Cc3ccc(N4CCCC4=O)cc3)c2=O)cc1	none
O=C(Oc1cc(O)cc2c1C[C@@H](OC(=O)c1cc(O)c(O)c(O)c1)[C@@H](c1ccc(O)c(O)c1)O2)c1cc(O)c(O)c(O)c1	none
COc1ccc(-n2c(C)nc3ccc(NC(=O)c4ccccn4)cc3c2=O)cc1	none
CSc1ccc(Oc2ccc(N)cn2)cc1	none
N/C(=N\OC(=O)c1ccno1)c1ccc(C(F)(F)F)cc1	none
CC(=O)Oc1cccc2c1C(=O)c1c(OC(C)=O)cc(C(=O)O)cc1C2=O	RMI FANCM FP 34
COC(=O)c1ccc2nc(NC(=O)c3ccnn3C)sc2c1	none
O=C(OC[C@H]1O[C@H](OC(=O)c2cc(O)c(O)c(OC(=O)c3cc(O)c(O)c(O)c3)c2)[C@H](OC(=O)c2cc(O)c(O)c(OC(=O)c3cc(O)c(O)c(O)c3)c2)[C@@H](OC(=O)c2cc(O)c(O)c(OC(=O)c3cc(O)c(O)c(O)c3)c2)[C@@H]1OC(=O)c1cc(O)c(O)c(OC(=O)c2cc(O)c(O)c(O)c2)c1)c1cc(O)c(O)c(OC(=O)c2cc(O)c(O)c(O)c2)c1	RMI FANCM FP 29
CCOC(=O)N1CCN(CC(O)COc2ccc(-c3ccccc3)cc2)CC1 (configuration not stated)	none
O=C1c2cccc(O)c2C(=O)c2c(O)cccc21	RMI FANCM FP 27
CC(C)c1cc(NS(=O)(=O)c2ccccc2)c(O)c(C(C)C)c1	none
CC(C)Oc1ccccc1Oc1ccc(N)cn1	none
CC1CCc2c(sc(NC(=O)CSc3nc4ccccc4[nH]3)c2C#N)C1 (configuration not stated)	none
O=C(CSc1nnc2nnc3ccccc3n12)N1CCOCC1	RMI FANCM FP 17
COc1cn(CC(=O)NCc2ccc(C)cc2)c(CN2CCC(C)CC2)cc1=O	none
CC(=O)OC[C@H]1O[C@@H](OCc2ccccc2)[C@H](OC(C)=O)[C@@H](OC(C)=O)[C@@H]1OC(C)=O	none
Clc1ccc(CSc2nccn3nc(-c4ccccc4)cc23)cc1	none
COCCCN1C(=O)/C(=C/N2CCN(c3ccccc3)CC2)SC1=S	none
O=C1c2cccc3cc([N+](=O)[O-])cc(c23)C(=O)N1CCc1ccccn1	none
O=C(NCc1ccc2[nH]c3c(c2c1)CCCC3)c1ccc(C(F)(F)F)cc1	none
O=C1c2ccccc2C(=O)c2c(Sc3cccc4c3C(=O)c3ccccc3C4=O)cccc21	none
O=C(O)c1cc(O)c2c(c1)C(=O)c1cc(O)cc(O)c1C2=O	none
COc1ccc(-c2nnc(NC(=O)COc3ccc4ccccc4c3)s2)c(OC)c1	none
O=c1[nH]c2c(s1)C1c3ccccc3OCC1CS2 (configuration not stated)	none
CCOc1ccc(N=C2NC(=O)S/C2=C\C=C\c2ccccc2)cc1	none
CCOC(=O)c1sc(N=Nc2c(C)nn(-c3ccccc3)c2N)c(C(=O)OCC)c1C	none
O=C(NCc1ccc2[nH]c3c(c2c1)CCCC3)c1cccs1	none
CCOC(=O)N1CCN(C(c2ccncc2)c2c(C)[nH]c3ccccc23)CC1 (configuration not stated)	none
O=C1CCc2cc([N+](=O)[O-])ccc2N1	none
O=[N+]([O-])c1cccc(/C=N\Nc2nc(-c3ccc(Cl)c(Cl)c3)cs2)c1	none
O=C(c1cccs1)N1N=C(c2ccccc2)CC1c1ccc2nccnc2c1 (configuration not stated)	none
O=C(CCN1C(=O)/C(=C\c2ccccc2F)SC1=S)N1CCN(c2ccccc2)CC1	none
O=C1NC(=Nc2ccccc2)S/C1=C/C=C/c1ccco1	RMI FANCM FP 27
O=C(c1cccs1)N1CCCc2ccc(NS(=O)(=O)c3ccc4ccccc4c3)cc21	none
C=CCN(CC=C)Cc1nc2ccccc2[nH]1	none
CCCOc1ccc(S(=O)(=O)Nc2ccc3c(c2)CCCN3C(=O)CC)cc1C	none
CCOC(=O)N1CCN(C(c2ccccn2)c2c(-c3ccccc3)n(O)c3ccccc23)CC1 (configuration not stated)	RMI FANCM FP 26
CN(C)/C=N\n1cnc2nccnc2c1=O	none
Cc1ccc(Nc2n[nH]nc2C(=O)NCc2ccc(F)cc2)cc1	none
COC(=O)c1ccc2nc(NC(=O)c3ccc(N(C)C)cc3)sc2c1	RMI FANCM FP -15

Assay outcomes as filed in PubChem BioAssay.
